Results taken from PubChem BioAssay (EPA / NIEHS).
Values joined by “and” are separate entries in the source; they are usually repeats but may differ in a detail not shown here. Equal values may be shown once. Records with an inconclusive call do not appear. Active and inactive are the calls of the source. The calls were made as follows, unless noted: active = hit-call score of the fitted dose curve at least 0.9, where 1 is the maximum; inconclusive = response in the unintended direction; inactive = score below 0.9.

How the values were obtained:
[1] = TOX21_p53_BLA_p2_viability: Viability Assessment in the Tox21 HCT-116 p53 Agonism Beta-lactamase Assay, Phase 2 (AID 2283591);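 also: actives lower the ATP signal meaning cytotoxicity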
Summary of the method: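 Cytotoxicity readout: CellTiter-Glo ATP luminescence, 30 min at room temperature, after the beta-lactamase read. Cells were HCT116 exposed 16 h at 37C to compounds pin-transferred at 217-fold dilution from DMSO stocks.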

[2] = molecular target: Cellular tumor antigen p53 (Homo sapiens) (UniProt P04637); experiment: TOX21_p53_BLA_p2_ratio: Tox21 HCT-116 p53 Agonism Beta-lactamase Assay, Ratio, Phase 2 (AID 2283592)
Summary of the method: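 Readout: blue/green (460/530 nm) FRET emission ratio after 2 h CCF4-AM loading at room temperature, excitation 405 nm. HCT116 p53 bla cells, 16 h compound exposure at 37C, 5% CO2; agonist direction fitted against DMSO baseline.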

[3] = TOX21_p53_BLA_p3_viability: Viability Assessment in the Tox21 HCT-116 p53 Agonism Beta-lactamase Assay, Phase 3 (AID 2283593);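 also: cells exposed to compound for 16 h before reading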
Summary of the method: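 Cellular ATP was quantified by CellTiter-Glo luminescence, read after 30 min at room temperature. Beforehand, HCT116 cells (4000/well) received compound 5 h post-seeding, 217-fold diluted from DMSO, then incubated 16 h at 37C.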

[4] = molecular target: Cellular tumor antigen p53 (Homo sapiens) (UniProt P04637); experiment: TOX21_p53_BLA_p3_ratio: Tox21 HCT-116 p53 Agonism Beta-lactamase Assay, Ratio, Phase 3 (AID 2283596)
Summary of the method: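 Cells were seeded at 4000/well, rested 5 h at 37C, then dosed with DMSO compound solutions (217-fold dilution) for 16 h. CCF4-AM substrate was loaded for 2 h at room temperature, and the 460/530 nm emission ratio was fitted for gain of signal versus DMSO.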

[5] = TOX21_p53_BLA_p4_viability: Viability Assessment in the Tox21 HCT-116 p53 Agonism Beta-lactamase Assay, Phase 4 (AID 2283597);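 also: hits lower the luminescence signal meaning cytotoxicity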
Summary of the method: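 ATP content by CellTiter-Glo luminescence, 30 min RT, read after the beta-lactamase ratio step. Cells: HCT116, 4000/well, compound added after 5 h, exposure 16 h at 37C. Signal loss = reduced viability.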

[6] = molecular target: Cellular tumor antigen p53 (Homo sapiens) (UniProt P04637); experiment: TOX21_p53_BLA_p5_ratio: Tox21 HCT-116 p53 Agonism Beta-lactamase Assay, Ratio, Phase 5 (AID 2283599)
Summary of the method: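 Beta-lactamase reporter ratio (blue 460 nm over green 530 nm, 405 nm excitation) after 2 h CCF4-AM loading, in HCT-116 cells exposed 16 h at 37 C to compounds pinned at 217-fold dilution. Increases relative to DMSO baseline scored.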

[7] = molecular target: Cellular tumor antigen p53 (Homo sapiens) (UniProt P04637); experiment: TOX21_p53_BLA_p4_ratio: Tox21 HCT-116 p53 Agonism Beta-lactamase Assay, Ratio, Phase 4 (AID 2283601)
Summary of the method: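 Signal is the blue/green (460nm/530nm) ratio of cleaved versus uncleaved CCF4-AM substrate, read after 2 h substrate loading. Cells were HCT116 carrying the p53-responsive beta-lactamase reporter, dosed 16 h at 37C, 5% CO2; CellTiter-Glo measured in parallel.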

[8] = molecular target: PGR (gene 5241) (UniProt P06401); experiment: TOX21_PR_BLA_Followup_Agonist_ratio: Tox21 HEK293 Progesterone Receptor (PR) Agonism Beta-lactamase Follow-Up Assay, Ratio (AID 2283933)
Summary of the method: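 Read-out: ratio of cleaved (ch2) to uncleaved (ch1) beta-lactamase substrate fluorescence, gain-of-signal relative to DMSO baseline. Cells: PR-UAS-bla HEK293T, 2% charcoal-stripped FBS; compound exposure 16 hr, 37C; substrate 2 hr, RT.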

[9] = molecular target: PGR (gene 5241) (UniProt P06401); experiment: TOX21_PR_BLA_Followup_Antagonist_ratio: Tox21 HEK293 Progesterone Receptor (PR) Antagonism Beta-lactamase Follow-Up Assay, Ratio (AID 2283934)
Summary of the method: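 Read-out: blue/green beta-lactamase FRET ratio (cleaved ch2 over uncleaved ch1), fitted relative to DMSO baseline. Cells: PR-UAS-bla HEK293T, GAL4-UAS reporter, stimulated with 1 nM R5020 final; 16 hr compound exposure, 37C.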

[10] = TOX21_PR_BLA_Followup_Agonist_viability: Viability Assessment in the Tox21 HEK293 Progesterone Receptor (PR) Agonism Beta-lactamase Follow-Up Assay (AID 2283935);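 also: signal loss means lower viability so actives are cytotoxic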
Summary of the method: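 Luminescent ATP quantitation (CellTiter-Glo, 30 min, room temperature) in the same wells as the beta-lactamase read, on PR-UAS-bla HEK293T cells exposed to compound for 16 hr at 37C in 2% charcoal-stripped serum.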

[11] = TOX21_PR_BLA_Followup_Antagonist_viability: Viability Assessment in the Tox21 HEK293 Progesterone Receptor (PR) Antagonism Beta-lactamase Follow-Up Assay (AID 2283936);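 also: cells exposed to compound with R5020 agonist for 16 h; hits lower the luminescence signal meaning cytotoxicity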
Summary of the method: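 PR-UAS-bla HEK293T cells in medium with 2% charcoal-stripped FBS were treated with compounds plus R5020 for 16 hr at 37C. After the beta-lactamase read, CellTiter-Glo was added to the same wells and luminescence read after 30 min at room temperature.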

[12] = molecular target: PGR (gene 5241) (UniProt P06401); experiment: TOX21_PR_LUC_Followup_Agonist: Tox21 HEK293 Progesterone Receptor (PR) Agonism Luciferase Follow-Up Assay (AID 2283937; active = hit-call score of the fitted dose curve at least 0.9, where 1 is the maximum; inactive = score below 0.9)
Summary of the method: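 Luminescence read-out (ONE-Glo, 30 min at room temperature) of PR-driven luciferase in HEK293-PR-A-luc cells after 16 h compound exposure at 37C; gain of signal fitted relative to DMSO baseline.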

[13] = molecular target: PGR (gene 5241) (UniProt P06401); experiment: TOX21_PR_LUC_Followup_Antagonist: Tox21 HEK293 Progesterone Receptor (PR) Antagonism Luciferase Follow-Up Assay (AID 2283938);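 also: curve fitted upward as signal gain over DMSO baseline despite antagonist label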
Summary of the method: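 Luminescence from ONE-Glo reagent, measured after 30 min at room temperature, served as readout. Cells (HEK293 carrying PR-A-luc) had been treated 16 h at 37C with DMSO-dissolved compounds. Activity was fitted against DMSO controls.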

[14] = TOX21_PR_LUC_Followup_Antagonist_viability: Viability Assessment in the Tox21 HEK293 Progesterone Receptor (PR) Antagonism Luciferase Follow-Up Assay (AID 2283940)
Summary of the method: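 Read-out: CellTiter-Glo ATP luminescence, loss of signal taken as reduced viability. Cells: HEK293-PR-A-luc, 3,000/well, 5 h settling, then 16 h compound exposure at 37C, 0% CO2.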

[15] = TOX21_PR_LUC_Followup_Agonist_viability: Viability Assessment in the Tox21 HEK293 Progesterone Receptor (PR) Agonism Luciferase Follow-Up Assay (AID 2283941);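 also: loss of signal means cytotoxicity so actives lower viability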
Summary of the method: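 Cytotoxicity counter-screen: ATP content by CellTiter-Glo luminescence, loss of signal = reduced viability. HEK293-PR-A-luc, 3,000 cells/well, compound exposure 16 h, 37C.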

[16] = TOX21_p53_BLA_p5_viability: Viability Assessment in the Tox21 HCT-116 p53 Agonism Beta-lactamase Assay, Phase 5 (AID 2283600)
Summary of the method: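 ATP luminescence (CellTiter-Glo, 30 min, RT) served as the viability read-out, with loss of signal indicating cytotoxicity. Compounds in DMSO were pinned at a 217-fold dilution onto 4000 cells/well and incubated 16 h, 37C.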

Measured: AC50

Cellular tumor antigen p53 (Homo sapiens), sequence (P04637 whole entry, looked up): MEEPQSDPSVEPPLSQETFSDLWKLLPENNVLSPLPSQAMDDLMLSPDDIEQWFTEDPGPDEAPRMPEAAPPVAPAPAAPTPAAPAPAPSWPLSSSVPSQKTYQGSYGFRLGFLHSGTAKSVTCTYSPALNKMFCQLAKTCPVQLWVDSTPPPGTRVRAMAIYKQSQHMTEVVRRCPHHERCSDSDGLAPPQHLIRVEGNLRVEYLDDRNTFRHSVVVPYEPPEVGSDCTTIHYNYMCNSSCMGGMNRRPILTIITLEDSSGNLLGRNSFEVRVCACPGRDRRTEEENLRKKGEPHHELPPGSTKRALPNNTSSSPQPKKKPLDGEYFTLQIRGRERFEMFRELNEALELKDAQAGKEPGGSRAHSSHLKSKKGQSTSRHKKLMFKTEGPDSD
PGR (gene 5241), sequence (P06401 whole entry, looked up, the tested form may be a part): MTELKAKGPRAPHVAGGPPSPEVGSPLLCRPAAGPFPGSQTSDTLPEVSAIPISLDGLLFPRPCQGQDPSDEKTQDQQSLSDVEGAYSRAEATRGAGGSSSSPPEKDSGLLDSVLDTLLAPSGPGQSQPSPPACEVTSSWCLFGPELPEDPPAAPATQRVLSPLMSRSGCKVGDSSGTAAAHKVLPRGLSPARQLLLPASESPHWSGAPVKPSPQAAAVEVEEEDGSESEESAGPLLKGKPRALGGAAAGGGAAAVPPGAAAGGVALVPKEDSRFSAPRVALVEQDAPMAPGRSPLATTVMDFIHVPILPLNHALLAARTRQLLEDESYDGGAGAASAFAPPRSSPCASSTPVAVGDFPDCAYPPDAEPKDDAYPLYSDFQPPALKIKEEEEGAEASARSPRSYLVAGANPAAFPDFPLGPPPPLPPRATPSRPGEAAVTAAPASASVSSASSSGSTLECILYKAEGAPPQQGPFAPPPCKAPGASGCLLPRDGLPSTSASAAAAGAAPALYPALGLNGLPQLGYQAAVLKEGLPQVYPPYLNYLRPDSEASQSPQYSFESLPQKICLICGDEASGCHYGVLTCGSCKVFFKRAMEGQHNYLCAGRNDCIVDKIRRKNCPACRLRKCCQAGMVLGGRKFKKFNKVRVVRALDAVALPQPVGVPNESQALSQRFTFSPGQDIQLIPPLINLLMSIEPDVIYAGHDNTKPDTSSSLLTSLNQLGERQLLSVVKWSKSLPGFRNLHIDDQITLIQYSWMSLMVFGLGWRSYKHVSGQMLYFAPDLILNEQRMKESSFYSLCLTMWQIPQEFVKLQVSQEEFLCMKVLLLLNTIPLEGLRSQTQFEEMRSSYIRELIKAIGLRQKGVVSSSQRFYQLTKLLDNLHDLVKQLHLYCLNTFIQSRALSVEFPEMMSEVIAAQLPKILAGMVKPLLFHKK

CC(C)C[C@H](NC(=O)[C@H](Cc1ccccc1)NC(=O)c1cnccn1)B(O)O
active: [1] 283 nM and 357 nM | [2] 9.74 nM and 12.9 nM | [3] 318 nM and 262 nM | [4] 10.5 nM and 14.1 nM | [5] 128 nM and 150 nM | [6] 25.2 nM and 15.7 nM | [7] 9.86 nM and 13 nM | [9] 168 nM | [13] 71.7 nM
inactive: [8] | [10] | [11] | [12] | [14] | [15]

O=Cc1cc2ccccc2o1
inactive: [1] | [2] | [3] | [4] | [5] | [6] | [7]

O=C(O)c1cc(-c2ccc(F)cc2F)ccc1O
inactive: [1] | [2] | [3] | [4] | [5] | [6] | [7]

CC[C@H]1OC(=O)[C@H](C)[C@@H](O[C@H]2C[C@@](C)(OC)[C@@H](O)[C@H](C)O2)[C@H](C)[C@@H](O[C@@H]2O[C@H](C)C[C@H](N(C)C)[C@H]2O)[C@](C)(OC)C[C@@H](C)C(=O)[C@H](C)[C@@H](O)[C@]1(C)O
inactive: [1] | [2] | [3] | [4] | [5] | [6] | [7]

C[C@H](CN1CCCC1)C(=O)c1ccc(C(F)(F)F)cc1
inactive: [1] | [2] | [3] | [4] | [5] | [16]
